In PubChem BioAssay one finds z-score and composite z-score data, which are given here for twelve compounds.

Each structure is given as a SMILES string. Calls of active or inactive are those of the source. Unless noted, the rule behind the calls is not given here.

The nature of test [1]: resazurin metabolic signal in HepG2 cells – cell-based, resazurin fluorescence, 24 h, PK04 Diversity Set, profiling panel (AID 1172). Note: test concentration not given here. As to conditions: HepG2 viability, higher = more signal.
Test [2] is described as follows: budding yeast growth changes without added modifier – OD600, strain BY4716, 24 h, basal condition, primary screen (AID 1173). The note with it: S. cerevisiae BY4716 growth, OD600, 24 h; higher = more signal, called active from +8 up or from −8 down.
Test [3] is described as follows: viability profiling in MM1S myeloma cells – cell-based, resazurin fluorescence, basal, 24 h, PK04 Diversity Set, profiling panel (AID 1174).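 Note: MM1S multiple myeloma cell line; test concentration not given here.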 As to conditions: higher = more signal, called active from +8 up or from −8 down.
Test [4] concerns the target Dihydroorotate dehydrogenase (quinone), mitochondrial (Plasmodium falciparum (isolate 3D7)) (UniProt Q08210). Kind of test: inhibition of P. falciparum DHODH – biochemical, C-terminal His tag, absorbance 600 nm, primary screen (AID 1175).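 Note: recombinant parasite enzyme with a five histidine tag at its C terminus; test concentration not given here.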 The note with it: PfDHODH enzyme, DCIP absorbance 600 nm; higher = more signal, called active from +8 up or from −8 down.
Test [5] is described as follows: inhibition of PAO1 biofilm formation – strain PAO1, LB-PBS medium, absorbance 600 nm, primary screen (AID 1176). Note: test concentration not given here. As to conditions: P. aeruginosa PAO1 growth/biofilm, A600, 12 h; higher = more signal.
Test [6] can be described thus: growth modulation of vineyard yeast isolate – strain RM11-1a, OD600, basal, 24 h, primary screen (AID 1177).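 Note: cultures grown under basal conditions with no added stressor; test concentration not given here.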 The note with it: S. cerevisiae RM11-1a growth, OD600, 24 h; higher = more signal, called active from +8 up or from −8 down.
Test [7] can be described thus: growth of efflux-deficient E. coli DRC39 – strain DRC39, OD650, 24 h, E. coli filamentation inducers, primary screen (AID 1178).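 Note: growth measured as culture turbidity by optical density at 650 nm; test concentration not given here.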 As to conditions: E. coli DRC39 acrAB, higher = more signal, called active from +8 up or from −8 down.
A short description of test [8]: growth of efflux-deficient E. coli DRC39 – strain DRC39, OD650, 48 h, E. coli filamentation inducers, primary screen (AID 1179).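 Note: screen aims at cell division blockers that make cells filament.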 As to conditions: E. coli DRC39 delta-acrAB growth, higher = more signal, called active from +8 up or from −8 down.
A short description of test [9]: viability profiling in RPMI8226 myeloma cells – cell-based, resazurin fluorescence, basal, 24 h, PK04 Diversity Set, profiling panel (AID 1180).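 Note: RPMI8826 multiple myeloma cell line at 5000 cells per well; test concentration not given here.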 The note with it: higher = more signal.
In test [10] the target is E3 ubiquitin-protein ligase XIAP (Homo sapiens) (UniProt P98170). Nature of the test: small molecules binding XIAP protein – biophysical, small-molecule microarray, fluorescence 635 nm, primary screen (AID 1181).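 Note: score merges 667 nm emission and signal to noise over triplicate slides.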 As to conditions: higher = more signal.
Sequence of E3 ubiquitin-protein ligase XIAP (Homo sapiens) (P98170 whole entry, looked up): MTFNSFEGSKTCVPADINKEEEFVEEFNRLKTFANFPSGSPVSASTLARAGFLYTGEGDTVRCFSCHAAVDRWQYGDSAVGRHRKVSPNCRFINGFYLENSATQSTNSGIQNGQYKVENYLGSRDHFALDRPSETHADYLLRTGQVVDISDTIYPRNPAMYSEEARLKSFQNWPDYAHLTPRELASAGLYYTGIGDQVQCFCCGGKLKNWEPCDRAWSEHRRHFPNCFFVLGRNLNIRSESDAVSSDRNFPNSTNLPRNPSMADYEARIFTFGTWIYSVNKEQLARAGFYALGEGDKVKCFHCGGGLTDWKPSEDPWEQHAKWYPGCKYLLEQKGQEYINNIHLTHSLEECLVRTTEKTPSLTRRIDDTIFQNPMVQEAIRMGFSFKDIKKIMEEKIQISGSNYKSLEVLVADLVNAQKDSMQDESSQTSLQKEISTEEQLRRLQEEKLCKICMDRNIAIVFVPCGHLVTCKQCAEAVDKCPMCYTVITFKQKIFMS

Sequence of Dihydroorotate dehydrogenase (quinone), mitochondrial (Plasmodium falciparum (isolate 3D7)) (Q08210 whole entry, looked up): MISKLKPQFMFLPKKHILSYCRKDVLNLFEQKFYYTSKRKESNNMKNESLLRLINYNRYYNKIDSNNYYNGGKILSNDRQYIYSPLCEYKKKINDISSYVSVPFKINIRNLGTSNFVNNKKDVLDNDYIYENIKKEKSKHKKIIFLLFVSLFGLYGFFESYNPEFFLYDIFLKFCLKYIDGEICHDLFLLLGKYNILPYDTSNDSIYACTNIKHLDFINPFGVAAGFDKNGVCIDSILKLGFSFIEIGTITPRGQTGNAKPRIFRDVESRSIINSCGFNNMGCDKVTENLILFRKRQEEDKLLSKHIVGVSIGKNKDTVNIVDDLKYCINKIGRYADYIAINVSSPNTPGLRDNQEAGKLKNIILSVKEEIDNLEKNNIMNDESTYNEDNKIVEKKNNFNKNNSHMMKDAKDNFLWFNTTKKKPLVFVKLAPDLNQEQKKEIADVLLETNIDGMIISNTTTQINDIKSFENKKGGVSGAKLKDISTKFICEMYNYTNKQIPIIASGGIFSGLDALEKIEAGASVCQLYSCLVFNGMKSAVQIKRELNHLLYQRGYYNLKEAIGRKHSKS

Take `COCCOC(=O)N1C(=O)[C@@]2(c3ccccc31)[C@H](C(=O)N1CCc3cc(OC)c(OC)cc3C1)[C@H]1C(=O)O[C@H](c3ccccc3)[C@H](c3ccccc3)N1[C@@H]2c1ccc(OCCO)cc1`: the z-score in test [1] is -0.484; in test [2], 1.26 (inactive); in [3], -0.13 (inactive); in test [5] it was 2.41 (inactive); in [6] it was 2.61 (inactive); in test [7], -0.259 (inactive). Further, the z-score in [8] was 0.144 (inactive); in [9], 0.549. Further, the composite z-score in test [4] is -0.76 (inactive); in test [10] it was -0.0405.
As for `C[C@H]1C2[C@H](Cc3ccccc3)NC(=O)[C@]23C(=O)N[C@H](Cc2ccccc2)C(=O)N2CCC[C@H]2C(=O)NC/C=C\C/C=C/C3[C@@H]2O[C@]12C` (stereo not given in full), the z-score in test [1] is 0.696; in [2] it was -1.96 (inactive); in [3], 1.22 (inactive); in test [5] it was 1.01 (inactive); in [6], -0.835 (inactive); in test [7], 1.11 (inactive). Besides, the z-score in [8] is -0.0988 (inactive); in test [9], 1.19. The composite z-score in [4] was -1.51 (inactive); in test [10], 0.091.
For the compound `C=C(COC)/C(=C/C[C@@H](OC(=O)c1ccncc1)c1ccc(CO)o1)c1cc(C(=O)OC)ccc1OC`, the z-score is 0.755 in test [1]; -0.439 (inactive) in test [2]; 0.0477 (inactive) in test [3]; 1.03 (inactive) in test [5]; 0.0707 (inactive) in test [6]; 1.19 (inactive) in [7]. In addition, the figures for the z-score in test [8] and in test [9] were 1.03 (inactive) and 0.515, respectively. The results for the composite z-score in test [4] and in test [10] were -2.14 (inactive) and 1.7, respectively.
On to `CCCC=C(CCC)[C@@H](NC(=O)c1cccs1)c1ccc(C(F)(F)F)cc1`, for which the z-score in test [1] is 0.74; in test [2], 0.872 (inactive); in test [3], 0.116 (inactive); in test [5] it was 1.69 (inactive); in test [6], 0.196 (inactive); in test [7] it was 0.224 (inactive). Further, the z-score is -0.262 (inactive) in test [8] and 0.455 in [9]. Besides, the composite z-score was -4.81 (inactive) in test [4] and 0.309 in test [10].
As for `COC(=O)[C@H](Cc1ccccc1)N[C@@H](/C=C/C1CC1)[C@H](O)Cc1ccccc1`, the z-score is 0.717 in test [1]; -2.78 (inactive) in test [2]; 0.488 (inactive) in test [3]; 0.0117 (inactive) in test [5]; 0.584 (inactive) in test [6]; -0.053 (inactive) in test [7]. Also, the z-score in test [8] was -0.181 (inactive); in [9], 0.484. For the same compound, the results for the composite z-score in [4] and in test [10] were 0.342 (inactive) and -0.0559, respectively.
Take `COC(=O)[C@@]1(Cc2ccc(F)cc2)[C@H]2c3cc(C(=O)N(C)C)n(Cc4ccc(Cl)c(C(F)(F)F)c4)c3C[C@H]2CN1C(=O)c1ccccc1`: the z-score was -0.81 in test [1]; 0.359 (inactive) in test [2]; -2.72 (inactive) in test [3]; 1.09 (inactive) in [5]; -0.285 (inactive) in [6]; -1.2 (inactive) in test [7]. Also, the figures for the z-score in [8] and in test [9] were -0.531 (inactive) and -3.26, respectively. For the same compound, the figures for the composite z-score in test [4] and in test [10] were 0.117 (inactive) and 0.929, respectively.
As for `COc1cc2c(cc1OC)CN(C(=O)[C@H]1[C@@H]3C(=O)O[C@@H](c4ccccc4)[C@@H](c4ccccc4)N3[C@@H](c3ccc(O)cc3)[C@]13C(=O)Nc1ccc(C#CCCO)cc13)CC2`, the z-score in test [1] was -0.29; in test [2] it was 0.966 (inactive); in test [3] it was 0.577 (inactive); in test [5], 0.393 (inactive); in test [6] it was 1.16 (inactive); in test [7], 0.0945 (inactive). Further, the z-score is -0.712 (inactive) in test [8] and 0.756 in [9]. Moreover, the values for the composite z-score in test [4] and in [10] were 0.857 (inactive) and -0.249, respectively.
Consider `COc1cc(Br)cc(C(O)C2C=CC3C(=O)N(C)C(=O)C3N2N2CCCCC2)c1OC` (stereo not given), for which the z-score is -1.17 in test [1]; -1.43 (inactive) in [2]; -1.17 (inactive) in test [3]; 0.406 (inactive) in [5]; 1.25 (inactive) in test [6]; -0.596 (inactive) in [7]. The z-score was -0.683 (inactive) in [8] and -1.07 in [9]. Besides, the composite z-score in test [4] was -0.282 (inactive); in [10], 0.0123.
In the case of `CC(C)CNC(=O)[C@@]1(Cc2ccccc2I)c2ccccc2C(=O)N(C2CCCCC2)[C@H]1c1ccc(CO)cc1`, the z-score in test [1] was -0.462; in [2] it was 0.408 (inactive); in test [3], -0.424 (inactive); in [5] it was 0.348 (inactive); in test [6], -0.199 (inactive); in [7], -0.113 (inactive). The results for the z-score in test [8] and in [9] were -0.0397 (inactive) and -0.124, respectively. For the same compound, the values for the composite z-score in test [4] and in test [10] were 0.193 (inactive) and -0.0789, respectively.
Take `C=CCNC(=O)[C@H]1[C@@H]2C(=O)O[C@@H](c3ccccc3)[C@@H](c3ccccc3)N2[C@@H](c2ccccc2OCCO)[C@]12C(=O)Nc1ccc(C#CCCO)cc12`: the z-score is -0.349 in test [1]; 1.22 (inactive) in test [2]; -0.942 (inactive) in test [3]; 0.462 (inactive) in test [5]; 2.33 (inactive) in [6]; -0.393 (inactive) in test [7]. Besides, the z-score in test [8] was -0.445 (inactive); in test [9], -0.969. In addition, the results for the composite z-score in [4] and in test [10] were 2.6 (inactive) and 1.02, respectively.
As for `C=CCOC(=O)[C@H]1[C@@H]2C(=O)O[C@@H](c3ccccc3)[C@@H](c3ccccc3)N2[C@@H](c2ccc(OCCOC(=O)[C@H]3C[C@H]4C(=O)N[C@@H](CCCCN(C)C)C(=O)N4[C@H]3c3ccc(O)cc3)cc2)[C@]12C(=O)Nc1ccc(I)cc12`, the z-score in test [1] is 0.0141; in [2], -0.526 (inactive); in test [3], -0.934 (inactive); in test [5] it was 0.739 (inactive); in test [6], -0.0228 (inactive); in test [7] it was -0.624 (inactive). For the same compound, the z-score is -1.24 (inactive) in [8] and -0.973 in test [9]. Also, the composite z-score is 0.341 (inactive) in [4] and -0.0819 in [10].
In the case of `CC(C)[Si]1(C(C)C)O[C@@H](c2ccccc2)c2cc(-c3ccc(-c4ccc(Cl)c(Cl)c4)o3)nc(-c3ccccc3)c21`, the z-score in test [1] was -0.0945; in test [2], -1.38 (inactive); in test [3] it was -0.274 (inactive); in [5] it was 0.574 (inactive); in test [6], -0.282 (inactive); in [7], -0.0522 (inactive). Moreover, the z-score in test [8] is -0.221 (inactive); in test [9] it was -0.406. Also, the results for the composite z-score in test [4] and in test [10] were 1.74 (inactive) and -0.202, respectively.
